AI-2 QS mod: modulators of Vibrio harveyi AI-2 quorum sensing system | AID 2094 | 300,000 compounds, 0.4% hits | Vibrio harveyi JMH597 AI-2 luminescence/OD600 ratio, 9 h; hits give low values; strain lacks LuxN and CqsS sensors; 0 = neutral-control median | activity change, % at 7.5 µM; in the data active = activity change below about -75%, passing the limit was not always enough;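 also: luminescence divided by OD600 gain over 9 h not by final OD600 alone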
ATG4B inh: blocks human ATG4B protease cleavage of LC3 substrate. Q9Y4P1. ATG4B cleavage of LC3-PLA2, NBD-HPC fluorescence, 1 h. inhibition, % at 8.33 µM. 340,000 compounds, 0.51% hits; in the data active = inhibition above about 40%
Target sequence (Q9Y4P1 whole entry, looked up): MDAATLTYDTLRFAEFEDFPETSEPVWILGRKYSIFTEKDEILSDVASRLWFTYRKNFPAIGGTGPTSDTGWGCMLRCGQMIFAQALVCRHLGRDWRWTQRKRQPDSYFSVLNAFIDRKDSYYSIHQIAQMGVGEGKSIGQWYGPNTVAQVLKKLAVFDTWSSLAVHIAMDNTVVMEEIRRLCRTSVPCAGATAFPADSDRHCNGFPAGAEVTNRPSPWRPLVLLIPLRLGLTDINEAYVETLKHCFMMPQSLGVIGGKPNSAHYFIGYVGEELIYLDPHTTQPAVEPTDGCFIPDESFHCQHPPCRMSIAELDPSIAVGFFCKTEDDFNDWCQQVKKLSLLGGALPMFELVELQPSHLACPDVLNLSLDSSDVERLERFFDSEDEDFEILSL
SUMO Mot1 rescue: inhibitors of SUMOylation pathway: yeast Mot1-301 growth rescue; S. cerevisiae Mot1-301 growth rescue, ATP luminescence, 38.5C; percent above DMSO median, 100 means doubled; growth rescue, % at 18.8 µM; 320,000 compounds, 1% hits;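 active = every valid replicate shows activation above 250% relative to neutral control wells; inactive = the rest, any valid replicate at or below 250%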;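 also: OY570 slx delta 5 strain wells were the positive control but not used for scaling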
V-ATPase pHluor: regulators of yeast V-ATPase proton transport. S. cerevisiae, pHLuorin cytosolic pH fluorescence. response, % at 10 µM. 350,000 compounds, 0.37% hits. AID 504577; in the data active = response mostly above about 7.3%, no sharp cut-off; inactive = mostly below about 5.4%; also: actives read high
Efflux pump mplx: blocks antifungal efflux pumps in multiplex yeast assay. S. cerevisiae Candida pump triplex, Nile Red efflux. inhibition, % at 10 µM. 330,000 compounds, 0.44% hits. AID 485275;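 active = plate passing quality check with inhibition over a set limit, or well fluorescence over plate mean plus 4 SD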;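 also: Nile Red retained in pooled yeast measured as flow cytometry median fluorescence; 0% = buffer negative control and 100% = Enniatin B positive control; higher means more Nile Red kept so more efflux inhibition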
JMH597 growth: retest Vibrio harveyi JMH597 growth inhibition; shares compounds with AI-2 QS mod; OD600 absorbance, 9 h; lacks LuxN and CqsS sensors; growth inhibition, % at 7.5 µM; 750 compounds, 1% hits; AID 2726;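 active = every replicate shows growth inhibition above 50%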
BB721 lum counter: retest counter-screen: luminescence loss in constitutive-on quorum sensing strain BB721. Vibrio harveyi BB721 luminescence, 9 h. AID 2727. inhibition, % at 7.5 µM. shares compounds with AI-2 QS mod. 750 compounds, 95% hits;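 active = inhibition above about 80% in every replicate, not just on average, limit read from the data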
BB721 growth: retest: blocks Vibrio harveyi BB721 growth; shares compounds with AI-2 QS mod; OD600 absorbance, 9 h; growth inhibition, % at 7.5 µM; 750 compounds, 3% hits;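 active = every replicate shows growth inhibition above 50%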
AI-2 QS JMH597: Vibrio harveyi AI-2 signaling luminescence modulation – JMH597 strain, confirmation; 750 compounds, 97% hits; inhibition, % at 7.5 µM; AID 2736; Vibrio harveyi JMH597 AI-2 quorum sensing luminescence, 9 h; luxN and CqsS knockout, AI-2 only; shares compounds with AI-2 QS mod;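 active = every replicate shows more than 75% inhibition of signal versus neutral control wells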
* marks the source's active call; other numbers are inactive results. Hits are enriched below; roughly 2.5% of the tested compounds scored in any of these assays.

What do the screens show for `COc1ccccc1NC(=O)CN(Cc1ccco1)C(=O)c1cc2ccccc2o1`?
AI-2 QS mod: 8.8; SUMO Mot1 rescue: 7.1; V-ATPase pHluor: 0.5; Efflux pump mplx: 0.1

Results for COC(=O)C1=C(C)N(CCCC(=O)O)C(=O)NC1c1cccc(Cl)c1Cl (stereo not given) ?
AI-2 QS mod: 10.1; ATG4B inh: 0.1; SUMO Mot1 rescue: 239.4; V-ATPase pHluor: 1.3; Efflux pump mplx: 0.0

How did CCOc1ncccc1C(=O)Nc1nnc(C(CC)CC)s1 do in these assays?
AI-2 QS mod: 6.3; ATG4B inh: -7.0; V-ATPase pHluor: -1.6; Efflux pump mplx: 0.0

What do the screens show for `Nc1nc(-c2ccc(Oc3ccccc3)cc2)cs1`?
AI-2 QS mod: -95.4*; ATG4B inh: 12.8; SUMO Mot1 rescue: -34.6; V-ATPase pHluor: 3.8; Efflux pump mplx: 0.1; JMH597 growth: -31.7; BB721 lum counter: 96.5*; BB721 growth: -93.8; AI-2 QS JMH597: 98.3*

Results for Nc1cc(Nc2ccc(Br)cc2)nc(N)n1 ?
AI-2 QS mod: -96.3*; ATG4B inh: 8.3; SUMO Mot1 rescue: 96.3; V-ATPase pHluor: 3.7; Efflux pump mplx: -0.2; JMH597 growth: 12.9; BB721 lum counter: 99.0*; BB721 growth: 22.6; AI-2 QS JMH597: 99.2*

How did Cc1cccc(-c2noc(CCc3ccccc3)n2)c1 do in these assays?
AI-2 QS mod: -78.0*; ATG4B inh: -1.1; SUMO Mot1 rescue: -11.2; V-ATPase pHluor: 2.7; Efflux pump mplx: 0.0; JMH597 growth: 17.4; BB721 lum counter: 94.1*; BB721 growth: -0.2; AI-2 QS JMH597: 96.1*

What do the screens show for `CCc1nn(CC(=O)Nc2ccc(Br)c(C)c2)c(=N)s1`?
AI-2 QS mod: -95.0*; ATG4B inh: -8.0; SUMO Mot1 rescue: 1.6; V-ATPase pHluor: 2.3; Efflux pump mplx: 0.2; JMH597 growth: 28.7; BB721 lum counter: 98.8*; BB721 growth: 5.7; AI-2 QS JMH597: 99.3*

Results for Cc1ccsc1C(=O)NCCc1c[nH]c2ccccc12 ?
AI-2 QS mod: -82.4*; ATG4B inh: -0.3; SUMO Mot1 rescue: -11.9; V-ATPase pHluor: 1.2; Efflux pump mplx: 0.2; JMH597 growth: 5.0; BB721 lum counter: 91.9*; BB721 growth: -6.4; AI-2 QS JMH597: 94.2*

How did Cc1nnc(SCC(=O)NNC(=O)COc2ccc(Cl)cc2)n1C do in these assays?
AI-2 QS mod: 10.5; ATG4B inh: 2.9; SUMO Mot1 rescue: -6.3; V-ATPase pHluor: -1.4; Efflux pump mplx: -0.1

Results for COC(=O)c1ccc(COc2cc(C)ccc2C)o1 ?
AI-2 QS mod: 18.6; ATG4B inh: 0.2; SUMO Mot1 rescue: 27.2; V-ATPase pHluor: -3.5; Efflux pump mplx: -0.1

What do the screens show for `Cc1ccc(S(=O)(=O)N2CCOCC2)cc1C(=O)NCCc1ccc(Cl)cc1`?
ATG4B inh: -1.5; SUMO Mot1 rescue: -5.3; V-ATPase pHluor: 1.9; Efflux pump mplx: 0.0

Results for Cc1nnc(SCC(=O)NC2CCCCC2)n1-c1ccccc1 ?
V-ATPase pHluor: -1.7

How did O=C(COc1nncc2ccccc12)Nc1ccc(F)c(F)c1 do in these assays?
AI-2 QS mod: -96.4*; ATG4B inh: 14.4; SUMO Mot1 rescue: -15.6; V-ATPase pHluor: 4.5; Efflux pump mplx: 0.0; JMH597 growth: -22.9; BB721 lum counter: 99.2*; BB721 growth: -18.4; AI-2 QS JMH597: 99.4*

How did O=C(O)c1ccccc1C(=O)NCc1ccc(F)cc1 do in these assays?
AI-2 QS mod: 18.4; ATG4B inh: 8.0; SUMO Mot1 rescue: 50.4; V-ATPase pHluor: 0.9; Efflux pump mplx: 1.2

How did Cc1ccc(NC(=O)CCC(=O)OCc2ccc(Br)cc2)cc1 do in these assays?
AI-2 QS mod: -3.7; ATG4B inh: 6.0; SUMO Mot1 rescue: 404.7; V-ATPase pHluor: 1.4; Efflux pump mplx: 3.3

Assay outcomes from PubChem BioAssay.
